Source: PubChem BioAssay (NCI)
Compounds without any hit were thinned out: in the full panel of roughly 83,000, 20% have a hit.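 Interpretation: 100, growth as untreated; towards 0, rising growth inhibition; 0, no net growth; 0 to -100, cell death. Compounds scoring below 10 were considered active.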 A number with no mark means an inactive call. The source made the active and inactive calls.

Legend:
Assay in all cases: NCI-60 one-dose screen, 48 h (100 = growth as untreated, 0 = no growth, -100 = all killed)
Settings in all cases: 10 µM unless noted
T-47D breast = test system: T-47D breast
BT-549 breast = test system: BT-549 breast
MDA-MB-435 melanoma = test system: MDA-MB-435 melanoma
SW-620 colon = test system: SW-620 colon
MCF7 breast = test system: MCF7 breast
HCT-116 colon = test system: HCT-116 colon
HCC-2998 colon = test system: HCC-2998 colon
KM12 colon = test system: KM12 colon

O=C(/C=C/c1ccc([N+](=O)[O-])cc1)c1cccc(Nc2nc(Nc3ccccc3)nc(Nc3ccccc3)n2)c1
growth (T-47D breast): 47.1% | growth (BT-549 breast): 87.7% | growth (MDA-MB-435 melanoma): 91.7% | growth (SW-620 colon): 67.6% | growth (MCF7 breast): 15.6% | growth (HCT-116 colon): -11.9% (active) | growth (HCC-2998 colon): 46.1% | growth (KM12 colon): 81.1%

COc1cc2cc(Oc3ccc(NC(=O)Nc4ccc(Cl)c(Cl)c4)cc3)c(C)nc2cc1OCCN1CCCCC1
growth (T-47D breast): 85.9% | growth (BT-549 breast): 88.1% | growth (MDA-MB-435 melanoma): 74.2% | growth (SW-620 colon): 14.4% | growth (MCF7 breast): 55.9% | growth (HCT-116 colon): 91.3% | growth (HCC-2998 colon): 104% | growth (KM12 colon): 63.3%

C=CCn1c(SCC(=O)Nc2ccc(C(=O)/C=C/c3ccc(Cl)cc3)cc2)nnc1-c1ccccc1
growth (T-47D breast): 73% | growth (BT-549 breast): 71.3% | growth (MDA-MB-435 melanoma): 77.5% | growth (SW-620 colon): 98.4% | growth (MCF7 breast): 24.4% | growth (HCT-116 colon): -78.6% (active) | growth (HCC-2998 colon): 96.4% | growth (KM12 colon): 85.2%

Cn1cc(-c2nc(-c3c[nH]c4ccncc34)cs2)c2cc(F)ccc21
growth (T-47D breast): -52.2% (active) | growth (BT-549 breast): 69.6% | growth (MDA-MB-435 melanoma): -91% (active) | growth (SW-620 colon): -65.7% (active) | growth (MCF7 breast): -71.5% (active) | growth (HCT-116 colon): -95.4% (active) | growth (HCC-2998 colon): -80.6% (active) | growth (KM12 colon): -95.1% (active)

N#Cc1nn(-c2ccccn2)c(N)c1C#N
growth (T-47D breast): 84.1% | growth (BT-549 breast): 98.3% | growth (MDA-MB-435 melanoma): 101% | growth (SW-620 colon): 115% | growth (MCF7 breast): 99.8% | growth (HCT-116 colon): 87.7% | growth (HCC-2998 colon): 106% | growth (KM12 colon): 101%

CC(=O)O[C@H]1C[C@@]2(C)[C@@H](C[C@@H](O)[C@H]3[C@@]4(C)CC[C@H](N5CCCC5)[C@@H](C)[C@@H]4CC[C@@]32C)/C1=C(\CCC=C(C)C)C(=O)O
growth (T-47D breast): 103% | growth (BT-549 breast): 101% | growth (MDA-MB-435 melanoma): 99.7% | growth (SW-620 colon): 96.2% | growth (MCF7 breast): 90.7% | growth (HCT-116 colon): 99.9% | growth (HCC-2998 colon): 104% | growth (KM12 colon): 102%

CCOC(=O)C1=C(C)N(C)C(=O)N(C)C1c1ccccc1 (configuration not stated)
growth (T-47D breast): 96.3% | growth (BT-549 breast): 110% | growth (MDA-MB-435 melanoma): 89.2% | growth (SW-620 colon): 97.5% | growth (MCF7 breast): 107% | growth (HCT-116 colon): 79.4% | growth (HCC-2998 colon): 93.2% | growth (KM12 colon): 103%

CN(C)CC1C(=O)O[C@H]2[C@H]1CC/C(COC(=O)NCc1ccc(Cn3c(=O)sn(CCCI)c3=O)cc1)=C\CC[C@@]1(C)O[C@@H]21 (some centres not stated)
growth (T-47D breast): -55.5% (active) | growth (BT-549 breast): 50.1% | growth (MDA-MB-435 melanoma): 20.5% | growth (SW-620 colon): -74.9% (active) | growth (MCF7 breast): -55.4% (active) | growth (HCT-116 colon): -73.2% (active) | growth (HCC-2998 colon): 41% | growth (KM12 colon): 105%

CCCN1C2CCC1/C(=C\c1ccc(OC)cc1)C(=O)/C2=C/c1ccc(OC)cc1
growth (T-47D breast): 45.3% | growth (BT-549 breast): 87.2% | growth (MDA-MB-435 melanoma): 63.5% | growth (SW-620 colon): 90.4% | growth (MCF7 breast): 75.8% | growth (HCT-116 colon): 61.9% | growth (HCC-2998 colon): 91.9% | growth (KM12 colon): 74.2%

CCN1C(=O)N(CC)C2C1NN=c1s/c(=C\c3ccc(F)cc3)c(=O)n12 (configuration not stated)
growth (T-47D breast): 57.8% | growth (BT-549 breast): 14.5% | growth (MDA-MB-435 melanoma): -38.8% (active) | growth (SW-620 colon): 19.6% | growth (MCF7 breast): 18.2% | growth (HCT-116 colon): 13.6% | growth (HCC-2998 colon): 18.8% | growth (KM12 colon): 7.33% (active)

Cc1ccccc1NC(=O)c1sc2nc3c(cc2c1N)CCCC3
growth (T-47D breast): 29.6% | growth (BT-549 breast): 63.5% | growth (MDA-MB-435 melanoma): -18.4% (active) | growth (SW-620 colon): 19.2% | growth (MCF7 breast): 13.3% | growth (HCT-116 colon): 29% | growth (HCC-2998 colon): 64.8% | growth (KM12 colon): 25.2%

Cc1csc(Nc2nc(-c3cccc(Cl)c3)nc(C(Cl)(Cl)Cl)n2)n1
growth (T-47D breast): 5.33% (active) | growth (BT-549 breast): 96.8% | growth (MDA-MB-435 melanoma): 54.1% | growth (SW-620 colon): 42.4% | growth (MCF7 breast): 20.7% | growth (HCT-116 colon): 37.9% | growth (HCC-2998 colon): 7.13% (active) | growth (KM12 colon): 13.8%

Oc1ccc(C2OCCO2)c2cccnc12
growth (T-47D breast): 26.2% | growth (BT-549 breast): 64.2% | growth (MDA-MB-435 melanoma): 49.4% | growth (SW-620 colon): 22.3% | growth (MCF7 breast): 7.84% (active) | growth (HCT-116 colon): 8.85% (active) | growth (HCC-2998 colon): 96.6% | growth (KM12 colon): 72.4%

O=C(Nc1cccc2c1C(=O)c1cccc(NC(=O)c3ccc(C(=O)Nc4cccc5c4C(=O)c4cccc(NC(=O)c6ccccc6)c4C5=O)cc3)c1C2=O)c1ccccc1
growth (T-47D breast): 101% | growth (BT-549 breast): 72.4% | growth (MDA-MB-435 melanoma): 112% | growth (SW-620 colon): 99.9% | growth (MCF7 breast): 104% | growth (HCT-116 colon): 104% | growth (HCC-2998 colon): 101% | growth (KM12 colon): 102%
